Laboratory results taken from PubChem BioAssay.
Activity calls are given as the source filed them.

Columns and labels:
[1] = binders of probe aFSTL3 on microarray, primary screen, stem cell growth factor project, biochemical, small-molecule microarray, fluorescence 635/667 (AID 1064); conditions: higher = more signal;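 note: measures binding of the biotinylated anti-FSTL3 antibody to printed compounds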
[2] = binders from COS7 lysate, DM2A8 probe, primary screen, torsin A project, cell lysate, small-molecule microarray, fluorescence 635/667 (AID 1065); conditions: higher = more signal, COS7 lysate expressing mutant human TOR1A
[3] = binders of probe aFGF2 on microarray, primary screen, stem cell growth factor project, biochemical, small-molecule microarray, fluorescence 635/667 (AID 1067); conditions: higher = more signal;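 note: measures binding of biotinylated aFGF2 protein to printed compounds on slides; z-score merges feature fluorescence and signal-to-noise across triplicate slides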
[4] = binders of probe aFGF10 on microarray, primary screen, stem cell growth factor project, biochemical, small-molecule microarray, fluorescence 635/667 (AID 1071); conditions: higher = more signal;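 note: score merges 667 nm spot intensity and signal to noise from triplicate slides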
[5] = molecular target: Neurogenic locus notch homolog protein 2 (Homo sapiens) (UniProt Q04721); assay: Notch2 binders on small-molecule microarrays, primary screen, biochemical, small-molecule microarray, 635 nm fluorescence, stem cell growth factors (AID 1073); conditions: Notch2 binding, higher = more signal
[6] = molecular target: Pro-neuregulin-1, membrane-bound isoform (Homo sapiens) (UniProt Q02297); assay: NRG1 binders on small-molecule microarrays, primary screen, psychiatric disease protein project, biochemical, small-molecule microarray, fluorescence 635/667 (AID 1075); conditions: NRG1 binding, 635 nm fluorescence, higher = more signal;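 note: score combines 667 nm spot fluorescence with signal to noise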
[7] = tested on: Neuregulin-1 EGF-like domain; assay: binders of neuregulin-1 EGF-like domain, primary screen, biochemical, small-molecule microarray, 635 nm fluorescence (AID 1081); conditions: small-molecule microarray binding, higher = more signal;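 note: binding of the protein to compounds printed on small-molecule microarray slides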
[8] = FRG1 promoter luciferase signal modulators, primary screen, FRG1 inhibition for FSHD, cell-based, C2C12 myotubes, firefly/Renilla luciferase, luminescence (AID 1084); conditions: higher = more signal, called active from +8 up or from −8 down
[9] = binders of probe aFST on microarray, primary screen, stem cell growth factor project, biochemical, small-molecule microarray, fluorescence 635/667 (AID 1086); conditions: higher = more signal;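 note: score merges 667 nm fluorescence with signal-to-noise of each printed compound spot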
[10] = binders of probe aHhip on microarray, primary screen, stem cell growth factor project, biochemical, small-molecule microarray, fluorescence 635/667 (AID 1087); conditions: higher = more signal;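 note: score merges spot fluorescence at 667nm with spot signal to noise ratio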
[11] = tested on: PRMT1 (protein arginine N-methyltransferase 1); assay: PRMT1 binders on small-molecule microarrays, primary screen, biochemical, small-molecule microarray, 635 nm fluorescence (AID 1088); conditions: small-molecule microarray binding, higher = more signal;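 note: binding of Prmt1 protein to compounds spotted on small-molecule microarray slides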
[12] = yeast growth modulation, basal conditions, primary screen, YJM789 clinical isolate, OD600, 24 h (AID 1089);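 note: growth of clinical yeast isolate S. cerevisiae YJM 789 seeded 1000 cells per well; test concentration not given here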; conditions: S. cerevisiae YJM789 growth, higher = more signal, called active from +8 up or from −8 down
[13] = fission yeast growth modulation, primary screen, strain 972, OD600, 24 h, no modulator (AID 1090);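 note: basal condition with compound alone and no growth modifier present; test concentration not given here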; conditions: S. pombe 972 growth, higher = more signal, called active from +8 up or from −8 down
[14] = S. cerevisiae growth modulation with rapamycin, primary screen, strain BY4716, OD600, 96 h (AID 1091); conditions: higher = more signal, called active from +8 up or from −8 down; note: test concentration not given here
[15] = molecular target: Torsin-1A-interacting protein 2 (Homo sapiens) (UniProt Q8NFQ8); assay: LULL1 binders on small-molecule microarray, primary screen, cell lysate, human LULL1 lysate, 635/667 nm fluorescence (AID 1092); conditions: hLULL1 lysate binding, 635 nm fluorescence, higher = more signal;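 note: probe is lysate of COS7 cells overexpressing human LULL1; score merges per-feature 667 nm fluorescence with signal-to-noise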
[16] = E. coli growth modulation, two-sided OD650, primary screen, E. coli filamentation project, strain DRC41, 24 h (AID 1093); conditions: OD650, 24 h, higher = more signal, called active from +8 up or from −8 down;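 note: MC1000 strain lacking acrAB efflux and sulA so SOS filamentation is blocked; test concentration not given here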
[17] = small-molecule microarray binders of probe aLefty2, primary screen, biochemical, biotinylated probe, 635/667 nm fluorescence (AID 1094); conditions: higher = more signal;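 note: score merges spot fluorescence near 667 nm with spot signal-to-noise ratio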
[18] = tested on: Noggin (protein binding on small-molecule microarray); assay: Noggin binders on small-molecule microarray, primary screen, biochemical, 635/667 nm fluorescence (AID 1095); conditions: 635 nm fluorescence, higher = more signal;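 note: score merges 667 nm feature fluorescence with signal to noise over triplicate slides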
[19] = molecular target: Neurogenic locus notch homolog protein 3 (Homo sapiens) (UniProt Q9UM47); assay: NOTCH3 binders on small-molecule microarray, primary screen, biochemical, 635/667 nm fluorescence (AID 1096); conditions: NOTCH3 binding, 635 nm fluorescence, higher = more signal
[20] = small-molecule microarray binders of probe aEGFR, primary screen, biochemical, biotinylated probe, 635/667 nm fluorescence (AID 1097); conditions: higher = more signal;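 note: probe is a biotinylated anti-EGFR antibody binding compounds printed on slides; score combines fluorescence near 667 nm and signal to noise of each spot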

Sequence of Neurogenic locus notch homolog protein 3 (Homo sapiens) (Q9UM47 whole entry, looked up): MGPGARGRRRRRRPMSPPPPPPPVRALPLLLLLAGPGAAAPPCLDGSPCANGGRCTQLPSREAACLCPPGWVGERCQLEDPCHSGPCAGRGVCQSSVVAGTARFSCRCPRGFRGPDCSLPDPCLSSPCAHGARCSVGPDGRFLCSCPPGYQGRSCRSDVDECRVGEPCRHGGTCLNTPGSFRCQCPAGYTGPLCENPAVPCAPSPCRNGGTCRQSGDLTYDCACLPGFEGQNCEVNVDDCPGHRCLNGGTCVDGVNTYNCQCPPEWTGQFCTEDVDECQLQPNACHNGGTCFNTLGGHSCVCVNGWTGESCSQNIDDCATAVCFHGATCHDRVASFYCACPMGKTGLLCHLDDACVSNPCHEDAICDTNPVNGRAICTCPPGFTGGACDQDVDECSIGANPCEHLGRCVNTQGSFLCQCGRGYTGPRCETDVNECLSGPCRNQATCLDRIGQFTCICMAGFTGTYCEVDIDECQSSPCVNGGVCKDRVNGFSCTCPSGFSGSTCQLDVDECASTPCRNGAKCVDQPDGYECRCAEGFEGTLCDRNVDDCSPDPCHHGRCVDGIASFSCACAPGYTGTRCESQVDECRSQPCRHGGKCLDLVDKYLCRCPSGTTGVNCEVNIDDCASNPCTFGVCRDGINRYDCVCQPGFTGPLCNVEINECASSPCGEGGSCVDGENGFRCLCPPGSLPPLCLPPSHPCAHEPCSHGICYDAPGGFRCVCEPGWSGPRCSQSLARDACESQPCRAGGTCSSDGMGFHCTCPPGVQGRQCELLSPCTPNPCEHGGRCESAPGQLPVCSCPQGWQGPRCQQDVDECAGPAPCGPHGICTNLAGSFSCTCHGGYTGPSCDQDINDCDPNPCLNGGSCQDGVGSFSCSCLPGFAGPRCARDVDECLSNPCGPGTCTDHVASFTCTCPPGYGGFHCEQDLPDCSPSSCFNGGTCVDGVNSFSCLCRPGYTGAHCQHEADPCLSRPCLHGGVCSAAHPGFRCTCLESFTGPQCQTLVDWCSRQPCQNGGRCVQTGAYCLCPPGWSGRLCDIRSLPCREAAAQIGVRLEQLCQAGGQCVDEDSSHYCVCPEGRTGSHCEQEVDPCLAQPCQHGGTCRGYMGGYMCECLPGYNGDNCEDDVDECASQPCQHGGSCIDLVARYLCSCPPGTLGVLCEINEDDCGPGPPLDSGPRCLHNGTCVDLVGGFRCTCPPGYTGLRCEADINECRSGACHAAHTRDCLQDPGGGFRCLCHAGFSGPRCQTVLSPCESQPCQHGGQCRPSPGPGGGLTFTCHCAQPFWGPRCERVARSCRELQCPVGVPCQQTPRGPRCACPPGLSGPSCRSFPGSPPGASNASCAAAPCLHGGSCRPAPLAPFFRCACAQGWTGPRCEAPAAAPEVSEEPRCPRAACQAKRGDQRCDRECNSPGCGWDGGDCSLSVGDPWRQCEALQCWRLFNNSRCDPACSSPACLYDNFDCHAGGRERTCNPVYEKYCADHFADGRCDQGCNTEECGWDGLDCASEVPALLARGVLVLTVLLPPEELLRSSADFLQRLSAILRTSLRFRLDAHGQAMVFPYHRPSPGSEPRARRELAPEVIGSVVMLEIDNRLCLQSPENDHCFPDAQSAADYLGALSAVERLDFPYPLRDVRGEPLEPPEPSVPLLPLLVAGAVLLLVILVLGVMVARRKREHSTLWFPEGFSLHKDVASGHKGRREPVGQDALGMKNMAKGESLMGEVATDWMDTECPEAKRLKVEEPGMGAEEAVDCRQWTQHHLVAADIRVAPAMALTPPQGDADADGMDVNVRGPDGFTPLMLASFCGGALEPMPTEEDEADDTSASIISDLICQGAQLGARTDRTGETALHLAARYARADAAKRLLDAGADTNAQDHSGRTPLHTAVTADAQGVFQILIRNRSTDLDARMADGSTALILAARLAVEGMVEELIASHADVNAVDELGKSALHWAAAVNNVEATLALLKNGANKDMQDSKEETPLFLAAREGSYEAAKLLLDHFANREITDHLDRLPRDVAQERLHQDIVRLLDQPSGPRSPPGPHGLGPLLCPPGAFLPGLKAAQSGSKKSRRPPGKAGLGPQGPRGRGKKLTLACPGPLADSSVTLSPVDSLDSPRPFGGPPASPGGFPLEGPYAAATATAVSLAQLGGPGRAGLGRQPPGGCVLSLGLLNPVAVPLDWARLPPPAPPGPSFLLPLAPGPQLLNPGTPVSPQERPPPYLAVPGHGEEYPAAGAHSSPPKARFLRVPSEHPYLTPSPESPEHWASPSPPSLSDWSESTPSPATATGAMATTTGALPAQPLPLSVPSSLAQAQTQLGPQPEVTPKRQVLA
Sequence of Pro-neuregulin-1, membrane-bound isoform (Homo sapiens) (Q02297 whole entry, looked up, the tested form may be a part, canonical isoform): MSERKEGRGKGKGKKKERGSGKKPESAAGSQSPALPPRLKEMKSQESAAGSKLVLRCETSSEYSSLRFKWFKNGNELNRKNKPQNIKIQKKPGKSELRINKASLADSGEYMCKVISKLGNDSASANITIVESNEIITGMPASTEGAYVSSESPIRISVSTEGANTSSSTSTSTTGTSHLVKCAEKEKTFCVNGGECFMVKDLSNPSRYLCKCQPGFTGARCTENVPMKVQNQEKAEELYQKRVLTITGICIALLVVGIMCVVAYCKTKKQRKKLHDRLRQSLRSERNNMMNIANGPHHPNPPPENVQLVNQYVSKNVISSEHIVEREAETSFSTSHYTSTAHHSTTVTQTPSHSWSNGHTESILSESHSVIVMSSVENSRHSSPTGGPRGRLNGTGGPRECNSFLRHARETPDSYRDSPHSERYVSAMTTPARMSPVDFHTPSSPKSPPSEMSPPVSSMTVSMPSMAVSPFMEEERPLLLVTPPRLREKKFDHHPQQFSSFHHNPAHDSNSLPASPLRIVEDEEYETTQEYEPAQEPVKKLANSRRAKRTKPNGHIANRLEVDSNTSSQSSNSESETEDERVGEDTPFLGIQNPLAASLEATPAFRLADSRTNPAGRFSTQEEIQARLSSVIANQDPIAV
Sequence of Torsin-1A-interacting protein 2 (Homo sapiens) (Q8NFQ8 whole entry, looked up): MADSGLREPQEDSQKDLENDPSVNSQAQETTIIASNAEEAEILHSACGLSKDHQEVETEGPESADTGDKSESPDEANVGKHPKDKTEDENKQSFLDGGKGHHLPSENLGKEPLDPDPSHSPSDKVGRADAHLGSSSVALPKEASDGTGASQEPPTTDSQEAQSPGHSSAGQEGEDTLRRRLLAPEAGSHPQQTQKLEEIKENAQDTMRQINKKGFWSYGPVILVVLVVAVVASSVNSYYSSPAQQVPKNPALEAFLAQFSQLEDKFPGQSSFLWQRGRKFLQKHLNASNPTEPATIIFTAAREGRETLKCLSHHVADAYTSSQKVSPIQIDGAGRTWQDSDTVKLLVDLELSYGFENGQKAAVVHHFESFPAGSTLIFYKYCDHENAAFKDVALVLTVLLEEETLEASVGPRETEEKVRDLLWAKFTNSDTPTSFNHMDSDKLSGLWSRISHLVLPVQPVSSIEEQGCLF

Compound	composite z-score [1]	composite z-score [2]	composite z-score [3]	composite z-score [4]	composite z-score [5]	composite z-score [6]	composite z-score [7]	z-score [8]	composite z-score [9]	composite z-score [10]	composite z-score [11]	z-score [12]	z-score [13]	z-score [14]	composite z-score [15]	z-score [16]	composite z-score [17]	composite z-score [18]	composite z-score [19]	composite z-score [20]
CN1C(=O)C2C=CC(C(O)C(c3ccccc3)c3ccccc3)N(Nc3ccccc3)C2C1=O (stereo not given)	-0.0907	0.403	0.0814	0.868	1.48	1.94	1.21	-0.704 (inactive)	1.37	-0.131	1.55	-0.272 (inactive)	-0.346 (inactive)	-0.125 (inactive)	3.46	-1.7 (inactive)	0.0336	-0.152	1.05	0.0209
C=C(C(=O)CC[C@@H](OC(C)=O)c1ccc(OCCO)cc1)C(C)C	0.0823	0.366	-0.0676	0.853	0.146	0.845	1.19	2.4 (inactive)	-0.193	-0.287	0.387	-1.33 (inactive)	-1.38 (inactive)	-0.423 (inactive)	1.45	0.278 (inactive)	-0.114	-0.053	-0.054	0.0073
CCCCN1CC=CC23O[C@@H]4/C=C\CCCOC(=O)C4[C@H]2C(=O)N(C(C)CO)[C@@H]3C1=O (stereo not given in full)	-0.0235	-0.809	-0.0963	-0.272	-0.327	0.223	1.19	-1.01 (inactive)	-0.375	-0.261	-0.376	-0.0849 (inactive)	-0.958 (inactive)	-0.417 (inactive)	-0.0431	0.315 (inactive)	-0.282	0.16	-0.0087	-0.233
CC(c1ccccc1)C(O)C1C=CC2C(=O)N(Cc3ccccc3)C(=O)C2N1n1cnnc1 (stereo not given)	-0.0479	0.327	-0.0165	0.351	1.07	0.446	1.01	-0.0355 (inactive)	0.541	0.0373	0.418	-1.04 (inactive)	-0.0262 (inactive)	0.496 (inactive)	1.6	-1.27 (inactive)	0.0524	0.483	0.728	0.08
COc1ccccc1CN1C(=O)c2ccccc2[C@](Cc2ccccc2I)(C(=O)NCc2ccccc2)[C@@H]1c1ccc(CO)cc1	0.317	1.33	-0.0614	0.197	0.106	0.923	0.535	-1.13 (inactive)	0.182	0.154	1.02	-0.295 (inactive)	-0.127 (inactive)	-0.694 (inactive)	2.22	0.106 (inactive)	0.0023	-0.373	-0.418	-0.0432
COCCOC(=O)N1C(=O)[C@@]2(c3cc(C#CCCO)ccc31)[C@H](C(=O)NC[C@H](O)c1ccccc1)[C@H]1C(=O)O[C@H](c3ccccc3)[C@H](c3ccccc3)N1[C@@H]2c1ccc(OCCO)cc1	0.664	0.271	-0.114	0.208	1.08	1.27	1.16	0.469 (inactive)	0.152	-0.11	1.54	1.23 (inactive)	0.619 (inactive)	4.47 (inactive)	3.11	2.17 (inactive)	0.0129	0.909	1.05	0.0634
C=C(COC)C(=O)CC[C@H](OC(=O)c1cccnc1)c1ccccc1OCCO	-0.0665	0.903	-0.0004	0.675	0.928	0.599	1.24	0.445 (inactive)	0.437	-0.236	1.56	-2.31 (inactive)	-1.57 (inactive)	-0.278 (inactive)	1.47	0.473 (inactive)	0.157	1.15	1.15	-0.0406
C=C[C@H](OC)[C@@H](OC(=O)Nc1ccc(SC)cc1)c1ccc(OCCO)cc1	0.0168	0.594	-0.0307	0.778	-0.21	0.121	1.41	5.3 (inactive)	-0.0503	-0.249	1.15	0.458 (inactive)	-0.339 (inactive)	0.513 (inactive)	2.67	1.15 (inactive)	-0.0478	-0.555	-0.179	0.507
C=C[C@H](C)[C@H](O)c1ccc(OCCO)cc1	0.254	-0.716	-0.243	-1.14	-2.21	-0.758	-0.694	5.78 (inactive)	-0.91	-0.204	-0.647	0.132 (inactive)	-0.404 (inactive)	-0.539 (inactive)	-1.2	0.943 (inactive)	0.19	-1.19	-1.11	-0.397
